Compound activity deposited in PubChem by National Center for Advancing Translational Sciences (NCATS).
Sampled rows, rich in hits. Any-hit rate of the full collection: about 20%.
Shiga inhibitor: inhibitors of Shiga toxin in Vero cells | Vero cells, Shiga toxin protein synthesis inhibition reporter | inhibition, % at 38.7 µM | 9.2% of 290,000 active; in the data active = inhibition mostly above about 28%, no sharp cut-off; inactive = mostly below about 43%; also: 0% is about no effect
HCMV inh: human cytomegalovirus inhibition; HFF cells, HCMV-luciferase reporter, 72 h; active compounds read low; activity change, negative = inhibition, % at 57.5 µM; 4.5% of 410,000 active; AID 1259415; in the data active = activity change below about -60%; inconclusive = no clear call, values can overlap the other calls; inactive = above about -39%; also: % is scaled to controls: 0 for no effect and ±100 for the full control effect
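Human foreskin fibroblasts infected with luciferase-reporter HCMV at MOI 1 PFU/cell, compounds at two doses. Luciferase measured 72 h post infection; normalized to buffer-only basal and Salinomycin (10uM) controls.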
Pf growth 48h: inhibits P. falciparum growth in the first generation, 48 h. P. falciparum luciferase growth in erythrocytes, 48 h. Potency, µM (highest dose often 28.7 µM), without a hit: at the highest dose activity change, negative = inhibition, most hits filed as inhibitors. 5.9% of 310,000 active; also: potency is read from the fitted curve at half-maximal effect; % is scaled to controls: 0 for no effect and ±100 for the full control effect
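Firefly luciferase activity from engineered P. falciparum reports growth; inhibitors lower the luminescent signal. Cultures contained 2% hematocrit erythrocytes at 0.1% final parasitemia.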
CHX counter: counter-screen for Shiga toxin inhibitors: cycloheximide protein synthesis inhibition | cell reporter, cycloheximide protein synthesis inhibition counterscreen | max response, % | 12% of 300,000 active | AID 2314; in the data active = max response mostly above about 13%, no sharp cut-off; inactive = mostly below about 14%; also: read at 38.3 µM for the half of the compounds with a filed dose; 0% is about no effect
Pf growth 96h: P. falciparum growth inhibition at 96 hours. P. falciparum luciferase reporter growth, 96 h. Potency, µM (titrated, usually from 28.7 µM), for inactives: top-dose activity change, negative = inhibition, actives largely listed as inhibitors. 6.9% of 320,000 active. AID 504834; also: potency is read from the fitted curve at half-maximal effect; % is scaled to controls: 0 for no effect and ±100 for the full control effect
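Luminescence readout: decreased luciferase signal marks inhibited growth of reporter-expressing P. falciparum in infected red cells (2% hematocrit, 0.05% parasitemia final), exposed to compound two generations (96 h, 37 C, 5% CO2).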
Starred values were filed as active, the others as inactive; i = inactive; ? = inconclusive; · = not tested or not shown; + = active, no number. Unless noted, calls follow the shape of the dose curve; as a rule, active = well fitted inhibition curve with a large enough effect; inconclusive = small, poorly fitted or top-dose-only effect, or another doubt; inactive = no such curve, though single readings can be large or run the other way.

SMILES	Shiga inhibitor	HCMV inh	Pf growth 48h	CHX counter	Pf growth 96h
Cc1ccc(Cc2cnc(NC(=O)C3CCCO3)s2)cc1 (centres undefined)	137.6*	43.1	325.0%	34.4*	i
CCOC(=O)N/N=C(\CCC(=O)O)c1cccs1	35.2*	0.0	3.9%	16.7*	24.3%
CNC(=S)N1CCN(C(c2ccccc2)c2ccccc2)CC1	-3.4	-9.5	-22.1%	-1.7	9.3%
COc1ccc(-n2nnnc2-c2cn(C)nc2C(F)(F)F)cc1	-10.0	-30.0	7.1%	-1.2	33.3%
Cn1ccnc1SCC(=O)N1CCc2ccccc21	79.3*	72.8	124.1%	31.2*	3.1%
CCc1ccc(C(=O)CSc2n[nH]c(-c3ccncc3)n2)cc1	-2.1	-39.0	·	2.8	5.22µM*
Clc1ccc(C(Cn2ccnc2)OCc2csc3c(Cl)cccc23)c(Cl)c1 (centres undefined)	·	9.7	1.04µM*	·	2.62µM*
Cc1cccc(NC(=O)c2cc3n(n2)C(C(F)(F)F)CC(c2ccc4c(c2)OCO4)N3)c1 (centres undefined)	-21.0	3.0	?	3.6	?
O=C(CC1SC2=NCCN2C1=O)Nc1ccccc1 (centres undefined)	10.4	-19.6	·	5.5	30.1%
COc1cnc(-c2ccccn2)nc1Oc1ccc(Cl)cc1	-8.0	-29.4	0.37µM*	19.9	5.22µM*
C/C(=N\NC(=O)c1nn(C)c(C)c1Br)c1cccc(NC(=O)c2ccc(F)cc2)c1	+	-5.4	52.8%	72.1*	?
COC(=O)CSc1n[nH]c(-c2ccncc2)n1	-6.0	6.3	14.8%	-2.0	-17.0%
CCOc1ccc2[nH]c(=O)c(CN(Cc3nnnn3Cc3ccco3)C3CCCCC3)cc2c1	-17.2	-2.8	11.7µM*	6.4	21.8%
C=CCN=C1CC(C)(C)CC(=O)/C1=C(\O)CCCN1C(=O)c2ccccc2C1=O	-6.8	-6.6	9.9%	4.5	?
CCOC(=O)c1ccc(NC(=O)CSc2nnc(-c3cccs3)n2C)cc1	-17.8	-23.9	?	-2.6	3.29µM*
Cc1ccc(/C=C2/SC(=S)N(CCC(=O)N3CCOCC3)C2=O)cc1	22.6	-23.2	?	16.2*	6.3%
COc1cc(-c2nc3ccc(C)cn3c2NCc2ccccc2)ccc1SC1CCCCC1	·	0.9	?	·	4.65µM*
CCCCS(=O)(=O)N1CCN(C(=N)N[N+](=O)[O-])CC1	-1.9	-62.4*	5.5%	2.0	?
CCC(CC)C(=O)Nc1ccccc1NC(C)=O	-11.0	64.2	·	-1.2	-11.6%
COc1ccccc1NS(=O)(=O)c1cc(NC(=O)C(C)(C)C)ccc1N1CCOCC1	·	-21.8	?	·	?
Cc1ccc2c(c1)CCCN2C(=O)c1ccc2c(c1)OCO2	-0.5	-14.3	?	-3.0	·
CCOC(=O)C1CCC(CN(Cc2ccc(OC)cc2)S(=O)(=O)c2ccc(C)cc2)CC1 (centres undefined)	·	-15.5	·	·	·
COc1ccc(Nc2ncnc3sc(-c4ccccc4)cc23)cc1	-26.9	-5.9	?	-6.2	-2.2%
COC(=O)[C@]1(C)N[C@H](c2ccc(-c3cccc(Cl)c3)cc2)[C@@H]2C(=O)N(C)C(=O)[C@@H]21	·	-31.0	·	·	·
CCc1cccc(CC)c1N(COC)C(=O)Cn1c(C)nc2ccccc21	·	-64.6*	·	·	·
SMILES	Shiga inhibitor	HCMV inh	Pf growth 48h	CHX counter	Pf growth 96h
O=C(c1cccc(N2C(=O)C3CC=CCC3C2=O)c1)N1CCCc2ccccc21 (centres undefined)	74.5*	?	11.3%	35.5*	0.0%
COc1ccc(-c2csc(-c3cccnc3)n2)cc1C	89.6*	-103.1*	-26.4%	35.8	?
COc1ccc(C2CC(c3ccccc3)=NN2C(=O)CSc2ncn[nH]2)cc1 (centres undefined)	35.6	13.5	?	17.1*	?
CCCCn1c(NS(=O)(=O)c2ccccc2)c(C(=O)OCC)c2nc3ccccc3nc21	-9.3	?	1.65µM*	3.7	?
CCC/C=C/C=C/C(=O)OC1/C(=C/C(=O)OC)CC2CC(C(C)O)OC(=O)CC(O)CC3CC(OC(C)=O)C(C)(C)C(O)(CC4C/C(=C/C(=O)OC)CC(/C=C\C(C)(C)C1(O)O2)O4)O3 (centres undefined)	·	·	3.79µM*	·	1.51µM*
O=C1C(Cl)=C(NCCCN2CCOCC2)C(=O)c2ccccc21	·	6.2	·	·	·
O=C(Nc1ccccc1Cl)OC1CN2CCC1CC2 (centres undefined)	7.8	8.6	?	11.9	14.4%
O=C(Nc1ccc2c(c1)C(=O)NC2=O)c1ccc2ncsc2c1	92.5*	17.8	155.5%	22.2*	191.6%
COC(=O)C1=C(C)N(Cc2ccccc2)C(=NCc2ccc3c(c2)OCO3)N[C@H]1c1ccccc1	-4.2	-3.7	17.9%	1.3	?
O=C(NCc1ccc(F)cc1)c1cc(C2CCCN(C(=O)c3ccc4ccccc4c3)C2)on1 (centres undefined)	·	-24.5	·	·	·
COc1cc2cc(CCOC(=O)c3ccc(F)cc3)oc(=O)c2cc1OC	·	7.7	3.4%	·	?
COc1ccc(OC)c(CN2CCN(C(=O)Cc3ccccc3)CC2)c1	-1.7	-3.5	-1.1%	-1.2	11.7µM*
Clc1cccc(OCCCn2ccnc2)c1	-1.2	-32.6	-9.4%	1.8	?
CCC(C)(C)NC(=O)C(c1ccc(C)cc1)N(Cc1ccco1)C(=O)Cn1nnc2ccccc21 (centres undefined)	0.6	-2.9	?	-2.4	73.9%
CC1CC2(O)c3no[n+]([O-])c3CCC2N1O (centres undefined)	-1.8	-6.4	12.9%	-3.5	10.4µM*
CCOC(=O)c1c(N)n(C2CC(C)(C)NC(C)(C)C2)c2nc3ccccc3nc12	-14.9	·	10.4µM*	-2.3	9.28µM*
O=C(Cn1nc2ccccc2n1)N/N=C/c1cc([N+](=O)[O-])ccc1O	-4.7	10.7	4.65µM*	-1.5	?
O=C(NC1CCCC1)C1CC(c2ccc(F)cc2)=NO1 (centres undefined)	69.4*	-2.7	8.6%	42.5*	?
CCOc1ccc(NC(=O)CCc2nnc3n(C)c(=O)c4sccc4n23)cc1	·	4.6	·	·	·
C/C(=N/NC(=O)c1cc(C(C)C)[nH]n1)c1cccs1	39.1	105.4	219.3%	16.5	i
O=C(c1nn2c(C(F)(F)F)cc(-c3cccs3)nc2c1Cl)N1CCCc2ccccc21	79.8*	?	28.5%	47.9*	10.4µM*
NC(=O)c1ccc(NC(=O)C2COc3ccccc3O2)cc1 (centres undefined)	-1.9	54.2	38.3%	-1.7	?
Cc1ccc(Cl)cc1NC(=O)CSc1nc2c(c(=O)[nH]1)CN(Cc1ccccc1)CC2	·	-7.5	·	·	·
